Screening data from PubChem BioAssay.
VP16 counter – Gal4-VP16 reporter inhibition counter-screen; Drosophila S2 Gal4-VP16 UAS-luciferase, luminescence, 20 h; Potency, µM (series often up to 53.6 µM), for the others: at the highest dose activity, negative = inhibition, most hits filed as inhibitors; 3.5% of 310,000 active; AID 2546;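 further: Gal4-VP16 expression switched on by copper sulfate through the metallothionein promoter; nearly all actives have a fitted effect of over 50% in size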
Luc counter – counter-screen: inhibitors of Kinase-Glo firefly luciferase | Q27757 | Kinase-Glo luciferase, ATP luminescence, 8 min | Potency, µM (highest dose often 38.3 µM), for the others: at the top dose activity change, negative = inhibition, most hits filed as inhibitors | 0.28% of 200,000 active | AID 1379; further: nearly all actives have a fitted effect of over 60% in size
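Recombinant Kinase-Glo luciferase, 10 uM ATP (linear range), luciferin; imidazole pH 7.2 / KCl / MgCl2 / Tween / BSA buffer; 8 min RT; luminescence.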
RORg inh – blocks mouse ROR gamma transcriptional activity; Drosophila S2 Gal4-RORgamma UAS-luciferase reporter, 20 h; Potency, µM (highest dose often 53.6 µM), for inactives: top-dose activity change, negative = inhibition, most hits filed as inhibitors; 5.4% of 310,000 active; further: nearly all actives have a fitted effect of over 60% in size
Target sequence (P51450 whole entry, looked up, the tested form may be a part): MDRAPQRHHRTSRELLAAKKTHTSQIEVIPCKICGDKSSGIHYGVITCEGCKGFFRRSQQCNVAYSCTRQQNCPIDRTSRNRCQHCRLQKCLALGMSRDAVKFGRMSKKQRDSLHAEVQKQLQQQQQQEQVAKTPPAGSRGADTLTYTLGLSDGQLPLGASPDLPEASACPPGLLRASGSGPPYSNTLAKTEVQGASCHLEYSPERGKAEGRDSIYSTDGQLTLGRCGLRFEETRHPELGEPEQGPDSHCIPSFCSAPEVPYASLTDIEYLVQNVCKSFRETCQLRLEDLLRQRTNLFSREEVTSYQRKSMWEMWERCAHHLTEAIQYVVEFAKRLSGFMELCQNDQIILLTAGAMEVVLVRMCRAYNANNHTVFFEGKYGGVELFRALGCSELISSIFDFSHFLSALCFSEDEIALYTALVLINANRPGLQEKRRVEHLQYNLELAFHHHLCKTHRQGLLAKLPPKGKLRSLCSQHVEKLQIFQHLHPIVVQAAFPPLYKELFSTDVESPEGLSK
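A Gal4/UAS one-hybrid system in insect cells: metallothionein-promoter Gal4–ROR gamma fusion plus Photinus luciferase reporter. Copper sulfate 700 uM final, 20 hr ambient incubation, luminescent detection after 10 min with reagent.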
* = called active by the depositor; ! = not active in a repeat; [ ] = dose if it differs, or a comment. In the library only some 6.2% were active in any assay of this set; here they are far more common. The call rests on the fitted dose curve; in most records, active means well fitted curve in the direction sought with a large enough effect; inconclusive means small, poorly fitted or top-dose-only effect, or another doubt; inactive means no such curve, though single readings can be large; an effect the other way counts as inactive or inconclusive. On the % scale 0 is the no-effect control and ±100 the full control effect; potency means the concentration at half of the fitted maximal effect.

Results for CCC(C)NC(=O)c1cn(CC)c2cc(N3CCN(C(=O)c4ccco4)CC3)c(F)cc2c1=O (configuration not stated) ?
VP16 counter: -1%; RORg inh: 37%

Results for O=C(N/N=C/c1ccccc1O)c1cc[n+]([O-])cc1 ?
VP16 counter: -11%; RORg inh: inconclusive

What do the screens show for `CC1CC(C)CN(C(=O)CCn2c(=O)oc3ccccc32)C1` (configuration not stated)?
VP16 counter: 17%; RORg inh: 14%

Results for O=C(N/N=C\c1ccncc1)c1ccc(Br)s1 ?
VP16 counter: 0%; RORg inh: 1%

What do the screens show for `C(=N\Nc1nc(N2CCCCCC2)nc(N2CCCCCC2)n1)/c1ccccc1`?
VP16 counter: inconclusive; Luc counter: 0%; RORg inh: 8.9µM*

What do the screens show for `CCOc1ccccc1N(C)S(=O)(=O)c1ccc2c(c1)N(C(C)=O)CCO2`?
VP16 counter: -6%; RORg inh: -9%

What do the screens show for `O=C(COc1ccccc1)NNc1nc2ccccc2s1`?
VP16 counter: 11µM*; RORg inh: 5µM*

What do the screens show for `C#CCOn1c(-n2nc(C)cc2C)nc2ccccc2c1=O`?
VP16 counter: inconclusive; RORg inh: 11µM*

What do the screens show for `CC(CCc1ccccc1)NC(=O)CN1CCN(Cc2ccc(Cl)cc2)C1=O` (configuration not stated)?
VP16 counter: -16%; Luc counter: -5%; RORg inh: inconclusive

How did Cc1cc(C)c(S(=O)(=O)Nc2cccc(S(=O)(=O)NC3=NCCC3)c2)c(C)c1 do in these assays?
VP16 counter: 3%; Luc counter: 0%; RORg inh: 19%

What do the screens show for `CCOCCCn1c(=NC(=O)c2cccs2)c(C#N)cc2c(=O)n3ccccc3nc21`?
VP16 counter: -7%; RORg inh: -5%

What do the screens show for `O=C(Nc1ccc(S(=O)(=O)Nc2ccccc2F)cc1)N1CCCCC1`?
VP16 counter: 3%; RORg inh: inconclusive

Results for c1ccc(CSC2=NNC(c3ccccn3)S2)cc1 (configuration not stated) ?
VP16 counter: 3%; RORg inh: -3%

Results for Cc1cc(-c2cccc([N+](=O)[O-])c2)nc2ccccc12 ?
VP16 counter: 13%; Luc counter: 0%; RORg inh: 12%

Results for COc1ccc2[nH]c3c4c(ccc3c2c1)C(=O)C=CC4=O ?
VP16 counter: 8.9µM*; RORg inh: 6.3µM*

Results for Cc1c(C(=O)OCC(=O)Nc2c(C)n(C)n(-c3ccccc3)c2=O)oc2ccccc12 ?
VP16 counter: -19%; Luc counter: -2%; RORg inh: 2%

Results for Fc1ccc(NC(=S)NCc2cccnc2)cc1 ?
VP16 counter: 4%[10 µM]; Luc counter: 3%; RORg inh: 11%

Results for CCCCCCCCNC(C)C(O)c1ccc(SC(C)C)cc1 (configuration not stated) ?
VP16 counter: inconclusive; Luc counter: 3%; RORg inh: 11µM*!

How did O=C(NCCNc1ccc(Cl)cc1[N+](=O)[O-])c1ccccc1F do in these assays?
VP16 counter: -7%; RORg inh: 32%

Results for CC(C)CCNC(=S)Nc1ccccn1 ?
VP16 counter: 4µM*; Luc counter: 0%; RORg inh: 0.56µM*

How did O=C(Cc1ccc(Br)cc1)c1ccc(O)cc1O do in these assays?
VP16 counter: -13%; RORg inh: 14%

Results for Cc1cccc(NC(=S)N2CCN(S(=O)(=O)c3ccccc3)CC2)c1 ?
VP16 counter: 5%; RORg inh: inconclusive

How did Cc1nc(SC2CCOC2=O)c2c(C)c(C)sc2n1 (configuration not stated) do in these assays?
VP16 counter: 16µM*; Luc counter: -2%; RORg inh: 11µM*

Results for CCOC(=O)N1N=C(c2ccc(OC)cc2)CC1(O)C(F)(F)F (configuration not stated) ?
VP16 counter: inconclusive; Luc counter: -9%; RORg inh: inconclusive

Results for Cc1nnc(C)n1/N=C/c1cccn1C ?
VP16 counter: 2%; Luc counter: -1%; RORg inh: 20%

What do the screens show for `C=CCNC(=O)C12CCC(C)(C(=O)[C@H]1Br)C2(C)C` (some centres not stated)?
VP16 counter: -5%; RORg inh: 35%

What do the screens show for `COC(=O)c1ccc(-n2c(C)cc(C(=O)CCl)c2C)cc1`?
VP16 counter: -93%; Luc counter: 1%; RORg inh: 11µM*

What do the screens show for `CCN(CC)S(=O)(=O)c1ccc2nc(CCl)[nH]c2c1`?
VP16 counter: -19%; Luc counter: 0%; RORg inh: -8%

Results for CC(NC(=S)Nc1c(Cl)cccc1OC(F)F)C(C)(C)C (configuration not stated) ?
VP16 counter: 11µM*; Luc counter: 3%; RORg inh: 13µM*

Results for O=[N+]([O-])c1cc([N+](=O)[O-])c(Oc2cc(F)ccc2F)cc1NN1CCCCC1 ?
VP16 counter: -8%; RORg inh: 8%
